From PubChem BioAssay AID1159580 (chemical genetic matrix, 2015)
Hit rate of the full screen: of about 5,500 compounds, about 2,000 (36%) were called active. About 18% were inconclusive and are not listed. Rule as the data show it: active = normalized growth mostly below about 0.91 (no sharp cut-off); inconclusive = no clear call, values can overlap the other calls; inactive = mostly above about 0.92. The list shows a part of the results.

Assay: chemical genetic growth profiling, strain panel (AID 1159580);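 also: tested at 20 µM; growth read once vehicle control cultures reached saturation at 30 °C; 1 = growth at the plate median or of vehicle wells; lower values mean less growth of the strain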
Settings: growth OD

Measured: normalized growth

Nc1ncnc2nc[nH]c12
inactive: S. cerevisiae deletion strains, locus YJR066W, strain TOR1, stronger effect = lower value 0.966 | S. cerevisiae deletion strains, locus YKL009W, strain mrt4, stronger effect = lower value 0.942 | S. cerevisiae deletion strains, locus YKL068W, stronger effect = lower value 1.03 | S. cerevisiae deletion strains, locus YKL085W, strain MDH1 (second series), stronger effect = lower value 1.01 | S. cerevisiae deletion strains, locus YKL085W, strain MDH1, stronger effect = lower value 1.01 | S. cerevisiae deletion strains, locus YKL160W, strain elf1, stronger effect = lower value 0.995 | S. cerevisiae deletion strains, locus YKR026C, strain gcn3, stronger effect = lower value 0.996 | S. cerevisiae deletion strains, locus YKR091W, strain srl3, stronger effect = lower value 0.99 | S. cerevisiae deletion strains, locus YLL001W, strain dnm1, stronger effect = lower value 0.965 | S. cerevisiae deletion strains, locus YLL026W, stronger effect = lower value 0.994 | S. cerevisiae deletion strains, locus YLL041C, strain sdh2, stronger effect = lower value 0.991 | S. cerevisiae deletion strains, locus YLR027C, strain aat2, stronger effect = lower value 0.997 | S. cerevisiae deletion strains, locus YLR058C, strain SHM2, stronger effect = lower value 0.908 | S. cerevisiae deletion strains, locus YLR102C, strain apc9, stronger effect = lower value 0.997 | S. cerevisiae deletion strains, locus YLR113W, strain HOG1, stronger effect = lower value 1.04 | S. cerevisiae deletion strains, locus YLR221C, strain rsa3, stronger effect = lower value 0.964 | S. cerevisiae deletion strains, locus YLR258W, strain gsy2, stronger effect = lower value 0.985 | S. cerevisiae deletion strains, locus YLR262C, strain YPT6 (second series), stronger effect = lower value 1.01 | S. cerevisiae deletion strains, locus YLR320W, strain mms22, stronger effect = lower value 0.973 | S. cerevisiae deletion strains, locus YLR342W, strain FKS1 (second series), stronger effect = lower value 0.864 | S. cerevisiae deletion strains, locus YLR342W, strain FKS1, stronger effect = lower value 0.983 | S. cerevisiae deletion strains, locus YLR357W, strain rsc2, stronger effect = lower value 0.972 | S. cerevisiae deletion strains, locus YLR370C, strain arc18, stronger effect = lower value 0.983 | S. cerevisiae deletion strains, locus YLR371W, strain rom2, stronger effect = lower value 0.985 | S. cerevisiae deletion strains, locus YLR384C, strain iki3, stronger effect = lower value 0.987 | S. cerevisiae deletion strains, locus YML016C, strain PPZ1, stronger effect = lower value 1.04 | S. cerevisiae deletion strains, locus YML032C, strain rad52, stronger effect = lower value 0.972 | S. cerevisiae deletion strains, locus YML120C, strain ndi1, stronger effect = lower value 0.97 | S. cerevisiae deletion strains, locus YML124C, strain tub3, stronger effect = lower value 1 | S. cerevisiae deletion strains, locus YMR058W, strain fet3, stronger effect = lower value 0.994 | S. cerevisiae deletion strains, locus YMR078C, strain ctf18, stronger effect = lower value 0.988 | S. cerevisiae deletion strains, locus YMR125W, strain sto1, stronger effect = lower value 0.978 | S. cerevisiae deletion strains, locus YMR129W, stronger effect = lower value 0.979 | S. cerevisiae deletion strains, locus YMR205C, strain PFK2, stronger effect = lower value 0.968 | S. cerevisiae deletion strains, locus YMR231W, strain pep5, stronger effect = lower value 0.991 | S. cerevisiae deletion strains, locus YMR263W, strain SAP30, stronger effect = lower value 0.932 | S. cerevisiae deletion strains, locus YMR307W, strain GAS1, stronger effect = lower value 1.18 | S. cerevisiae deletion strains, locus YNL067W, strain RPL9B, stronger effect = lower value 0.945 | S. cerevisiae deletion strains, locus YNL071W, strain lat1, stronger effect = lower value 0.988 | S. cerevisiae deletion strains, locus YNL128W, strain TEP1, stronger effect = lower value 0.955 | S. cerevisiae deletion strains, locus YNL183C, strain NPR1, stronger effect = lower value 0.97 | S. cerevisiae deletion strains, locus YNL209W, strain ssb2, stronger effect = lower value 0.984 | S. cerevisiae deletion strains, locus YNL248C, strain rpa49, stronger effect = lower value 0.982 | S. cerevisiae deletion strains, locus YNL250W, strain rad50, stronger effect = lower value 1.01 | S. cerevisiae deletion strains, locus YNL271C, strain bni1, stronger effect = lower value 0.956 | S. cerevisiae deletion strains, locus YNL298W, strain CLA4, stronger effect = lower value 0.956 | S. cerevisiae deletion strains, locus YNL322C, strain KRE1 (second series), stronger effect = lower value 0.982 | S. cerevisiae deletion strains, locus YNL322C, strain KRE1, stronger effect = lower value 0.97 | S. cerevisiae deletion strains, locus YNR049C, strain mso1, stronger effect = lower value 0.982 | S. cerevisiae deletion strains, locus YNR052C, strain pop2, stronger effect = lower value 0.954 | S. cerevisiae deletion strains, locus YOL006C, strain TOP1, stronger effect = lower value 0.783 | S. cerevisiae deletion strains, locus YOL012C, strain htz1 0.719 | S. cerevisiae deletion strains, locus YOR001W, strain rrp6, stronger effect = lower value 1 | S. cerevisiae deletion strains, locus YOR061W, strain CKA2, stronger effect = lower value 0.995 | S. cerevisiae deletion strains, locus YOR069W, strain VPS5, stronger effect = lower value 0.971 | S. cerevisiae deletion strains, locus YOR070C, strain gyp1, stronger effect = lower value 0.981 | S. cerevisiae deletion strains, locus YOR080W, strain dia2, stronger effect = lower value 0.997 | S. cerevisiae deletion strains, locus YOR083W, strain WHI5, stronger effect = lower value 0.981 | S. cerevisiae deletion strains, locus YOR106W, strain vam3, stronger effect = lower value 0.953 | S. cerevisiae deletion strains, locus YOR136W, strain idh2, stronger effect = lower value 0.968 | S. cerevisiae deletion strains, locus YOR231W, strain MKK1, stronger effect = lower value 1.01 | S. cerevisiae deletion strains, locus YOR265W, strain rbl2, stronger effect = lower value 0.987 | S. cerevisiae deletion strains, locus YOR270C, strain vph1, stronger effect = lower value 0.972 | S. cerevisiae deletion strains, locus YOR290C, strain snf2, stronger effect = lower value 0.971 | S. cerevisiae deletion strains, locus YOR316C, strain cot1, stronger effect = lower value 0.995 | S. cerevisiae deletion strains, locus YPL051W, strain arl3, stronger effect = lower value 0.99 | S. cerevisiae deletion strains, locus YPL055C, strain LGE1, stronger effect = lower value 0.796 | S. cerevisiae deletion strains, locus YPL078C, strain atp4, stronger effect = lower value 0.983 | S. cerevisiae deletion strains, locus YPL106C, strain sse1, stronger effect = lower value 0.973 | S. cerevisiae deletion strains, locus YPL240C, strain hsp82, stronger effect = lower value 0.993 | S. cerevisiae deletion strains, locus YPL241C, strain CIN2, stronger effect = lower value 1.01 | S. cerevisiae deletion strains, locus YPL256C, strain CLN2, stronger effect = lower value 1.06 | S. cerevisiae deletion strains, locus YPR119W, strain clb2, stronger effect = lower value 0.987 | S. cerevisiae deletion strains, locus YPR141C, strain kar3, stronger effect = lower value 1.02 | S. cerevisiae deletion strains, locus YPR167C, strain met16, stronger effect = lower value 0.976
active: S. cerevisiae deletion strains, locus YKR001C, strain vps1, stronger effect = lower value 0.319 | S. cerevisiae deletion strains, locus YLR039C, strain RIC1, stronger effect = lower value 0.443 | S. cerevisiae deletion strains, locus YLR262C, strain YPT6, stronger effect = lower value 0.514 | S. cerevisiae deletion strains, locus YLR268W, strain sec22, stronger effect = lower value 0.795 | S. cerevisiae deletion strains, locus YLR330W, strain CHS5, stronger effect = lower value 0.842 | S. cerevisiae deletion strains, locus YLR418C, strain cdc73, stronger effect = lower value 0.612 | S. cerevisiae deletion strains, locus YMR223W, strain ubp8, stronger effect = lower value 0.846 | S. cerevisiae deletion strains, locus YNL233W, strain BNI4, stronger effect = lower value 0.695 | S. cerevisiae deletion strains, locus YNL307C, strain MCK1, stronger effect = lower value 0.591 | S. cerevisiae deletion strains, locus YOL147C, strain pex11, stronger effect = lower value 0.834 | S. cerevisiae deletion strains, locus YOR144C, strain elg1, stronger effect = lower value 0.885 | S. cerevisiae deletion strains, locus YOR184W, strain ser1, stronger effect = lower value 0.708 | S. cerevisiae deletion strains, locus YPR163C, strain tif3, stronger effect = lower value 0.889 | S. cerevisiae deletion strains, strain wtn01, stronger effect = lower value 0.841 | S. cerevisiae strains, strain wild type, stronger effect = lower value 0.879
